Tau fibril ThT: blocks human tau fibril formation measured by thioflavin T. P10636. recombinant tau K18 P301L, heparin-induced fibrillization, ThT fluorescence. AID 1460. Potency, µM (doses to about 57.4 µM), actives largely listed as inhibitors. hit rate 2.1% among 270,000; further: nearly all actives have a fitted effect of over 55% in size
Target sequence (P10636 561-689 P618L limits assumed): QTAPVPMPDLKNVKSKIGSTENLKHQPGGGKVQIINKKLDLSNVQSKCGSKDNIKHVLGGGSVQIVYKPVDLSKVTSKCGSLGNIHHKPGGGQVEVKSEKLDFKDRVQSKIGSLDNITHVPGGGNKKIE
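Aggregation was driven by heparin (20 uM final) acting on recombinant tau […] bearing P301L in 100 mM sodium acetate pH 7; fibrils were detected with Thioflavin T.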
TRb SRC2 PPI: TRbeta-SRC2 interaction inhibition | hit rate 0.065% among 280,000 | Potency, µM (top dose mostly 106 µM), actives largely listed as inhibitors | AID 1469 | TRbeta-SRC2 peptide binding, fluorescence polarization; receptor liganded with 1 µM T3 | P10828; further: nearly all actives have a fitted effect of over 50% in size
Target sequence (P10828 whole entry, looked up): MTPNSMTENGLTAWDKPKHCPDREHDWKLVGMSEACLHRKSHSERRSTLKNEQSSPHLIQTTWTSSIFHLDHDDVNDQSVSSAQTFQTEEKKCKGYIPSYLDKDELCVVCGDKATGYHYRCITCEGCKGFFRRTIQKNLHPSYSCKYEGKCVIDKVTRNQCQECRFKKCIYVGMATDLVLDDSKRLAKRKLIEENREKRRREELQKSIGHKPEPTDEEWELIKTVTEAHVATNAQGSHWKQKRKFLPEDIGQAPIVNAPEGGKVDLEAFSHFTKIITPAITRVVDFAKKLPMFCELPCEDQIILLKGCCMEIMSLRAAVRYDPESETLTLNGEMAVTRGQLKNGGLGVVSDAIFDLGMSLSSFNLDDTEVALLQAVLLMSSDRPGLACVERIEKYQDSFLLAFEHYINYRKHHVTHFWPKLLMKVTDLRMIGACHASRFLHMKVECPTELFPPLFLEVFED
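A fluorescence polarization screen tested compounds at multiple concentrations against complex formation between 0.6 uM TRb ligand-binding domain and 20 nM Texas Red SRC2 peptide, with 1 uM T3 present; readout after 5 hr.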
Tau fibril FP: inhibitors of human tau fibril formation. P10636. AID 1468. Potency, µM (top dose mostly 57.7 µM), actives largely listed as inhibitors. hit rate 0.39% among 280,000. K18 P301L tau heparin fibrillization, Alexa594 FP, 6 h; further: nearly all actives have a fitted effect of over 55% in size
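Steps: dispense K18 P301L tau (15 uM plus 0.24 uM Alexa 594 tracer, final) in pH 7 sodium acetate; add compound; add heparin (20 uM final); incubate 6 hr, 37 C; add ThT (30 uM final); after 1 hr ambient, read FP.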
TR SRC2 fluor cs: alters Texas Red total fluorescence, flagging assay interference; TRb/SRC2 Texas Red total fluorescence interference; Potency, µM (doses to about 106 µM); hit rate 0.29% among 280,000; AID 1479; active means well fitted curve in either direction with a large enough effect; inconclusive means small, poorly fitted or top-dose-only effect
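Human TRβ ligand-binding domain (0.6 uM) and Texas Red SRC2 peptide (20 nM) in Tris buffer with 1 uM T3 and 5% DMSO were incubated with pinned compound for 5 hr at ambient temperature. Total fluorescence was computed as S + 2P (555/632 nm).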
Tau fluor cs: counter-screen for tau fibril formation inhibitors. tau K18 P301L Alexa594 fluorescence, heparin fibrillization. Potency, µM (highest dose often 57.7 µM). hit rate 0.93% among 280,000. AID 1463; further: nearly all actives have a fitted effect of over 55% in size
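Human tau K18 P301L (15 uM unlabeled, 0.24 uM Alexa 594-labeled) in 100 mM sodium acetate pH 7 with 20 uM heparin, 6 hr at 37 C. ThT 30 uM added, 1 hr ambient; Alexa 594 FP and total fluorescence read at 555/632 nm.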
Large screens that a line does not name were inactive; [ ] = remark or other dose. The list is not random: actives were taken first. Their share in the collection is about 3.1%. Unless noted, the call rests on the fitted dose curve; in most records, active means well fitted curve in the direction sought with a large enough effect; inconclusive means small, poorly fitted or top-dose-only effect, or another doubt; inactive means no such curve, though single readings can be large; an effect the other way counts as inactive or inconclusive.

Nn1c(Nc2ccccc2)nc2sc3c(c2c1=O)CCC3	Tau fibril ThT 20µM, Tau fluor cs 28µM[quencher]
Nc1ccc2oc3ccc(N)cc3c(=O)c2c1	Tau fibril ThT 14µM
CC(C)=CCC/C(C)=C/Cc1c(O)ccc(C(=O)/C=C/c2ccc(O)cc2)c1O	Tau fibril ThT 20µM, Tau fibril FP 7.9µM, Tau fluor cs 4.5µM[quencher]
CCOC(=O)c1cnc(NCc2ccc(OC)cc2OC)c2ccccc12	Tau fibril FP inconclusive, Tau fluor cs inconclusive
CCOc1c(OC(C)=O)ccc(/C=C/c2ccc3cccc(OC(C)=O)c3n2)c1[N+](=O)[O-]	Tau fibril ThT 6.3µM, Tau fibril FP inconclusive, Tau fluor cs 8.9µM[quencher]
COc1ccc2[nH]cc(S(=O)(=O)c3ccc(C)cc3)c2c1	Tau fibril FP inconclusive, Tau fluor cs inconclusive
O=C1C(c2cc(=O)c3ccccc3[nH]2)=C(O)c2ccccc21	Tau fibril ThT 4.5µM
c1cnc2c(c1)ccc1cccnc12	Tau fibril ThT 28.2µM, Tau fibril FP inconclusive
NNC(=O)COc1cccc(C(F)(F)F)c1	none
CCOc1ccc(-c2ccc(/C=C3/C(=N)N4C(C)=CSC4=NC3=O)o2)c([N+](=O)[O-])c1	Tau fibril ThT 3.2µM, TRb SRC2 PPI inconclusive, TR SRC2 fluor cs 79µM[quencher], Tau fluor cs inconclusive
CCc1cc[n+](C2=C([O-])c3ccccc3C(=O)/C2=N\S(=O)(=O)c2cccs2)cc1	Tau fibril ThT 12.6µM, Tau fibril FP inconclusive, Tau fluor cs inconclusive
CCC(C(=O)OCC(=O)Nc1cccc(C(C)=O)c1)c1ccccc1 (configuration not stated)	none
N#Cc1ccccc1Sc1ccccc1N	none
Cc1ccc(CN2CCN(C3CCN(C(=O)c4ccccc4)CC3)C(=O)C2=O)cc1	none
S=c1[nH]c(-c2ccccc2)cn1/N=C/c1ccccc1Br	Tau fibril ThT inconclusive
Cc1ccc(C(=O)Nc2cccc([N+](=O)[O-])c2)cc1S(=O)(=O)Nc1ccc(C(=O)O)cc1	none
CCOC(=O)c1cccc(NC(=O)c2nn(-c3ccc(OC)cc3)c(=O)c3c2c2ccccc2n3C)c1	Tau fibril FP inconclusive
COc1ccc(S(=O)(=O)NCC(c2ccc(N(C)C)cc2)N2CCCC2)cc1F (configuration not stated)	none
CC(C)(C)C(=O)C(Cl)C(=O)Nc1ccccc1 (configuration not stated)	Tau fibril ThT 7.1µM, Tau fibril FP inconclusive
CCOc1ccc(-c2nnc(SCC(=O)NCCc3ccccc3)nc2-c2ccc(OCC)cc2)cc1	none
O=C(Nc1ccccc1N1CCOCC1)c1cccc(NS(=O)(=O)c2ccc(F)c(F)c2)c1	Tau fibril FP inconclusive, Tau fluor cs inconclusive
CC1(C)Oc2ccc3ccc(=O)oc3c2/C(=C/Nc2ccc(O)cc2)C1=O	Tau fluor cs 13µM[quencher]
Cc1[nH]n(C(N)=S)c(=O)c1N=Nc1ccc(S(=O)(=O)N2CCCCCC2)cc1	Tau fibril ThT 25.1µM
CC(=O)Oc1ccc2c(c1)CCC1C2CC[C@]2(C)C(=O)CCC12 (some centres not stated)	none
COc1ccc(NC(=O)CSc2nc(-c3ccco3)cc(C(F)(F)F)n2)cc1	Tau fibril FP inconclusive, TR SRC2 fluor cs inconclusive
CCN(CC)CCC(c1ccc2c(c1)OCO2)c1c(O)cc(OC)cc1OC (configuration not stated)	none
CC1CN(C(=O)CCC(=O)NCc2cccc(Cl)c2)c2ccccc2S1 (configuration not stated)	TR SRC2 fluor cs 28µM[quencher], Tau fluor cs inconclusive
CCOc1ccccc1NC(=O)CSc1nc2c(oc3ccccc32)c(=O)n1C(C)C	none
Cc1ccc(-c2nnc(Nc3ccc(Br)cc3)c3ccccc23)cc1S(=O)(=O)N1CCCCC1	Tau fibril FP inconclusive, Tau fluor cs inconclusive
Cc1cc(C)n2nc(Sc3ncccc3[N+](=O)[O-])nc2n1	none
CCc1ccc2[nH]c(=O)c(C(c3nnnn3CC3CCCO3)N3CCCc4ccccc43)cc2c1 (configuration not stated)	Tau fibril ThT 11.2µM, Tau fibril FP inconclusive
CCn1nc(C)cc1C(=O)N1CCCC(CCC(=O)NCc2ccccc2F)C1 (configuration not stated)	none
Cc1cccc(C2NC(=O)c3c(sc4c3CCN(C)C4)N2)c1O (configuration not stated)	Tau fibril ThT 15.8µM, TR SRC2 fluor cs inconclusive
Cc1ccccc1C(=O)OC1OC(=O)C(Cl)=C1N1CCOCC1 (configuration not stated)	none
O=C(NCC(c1cccnc1)N1CCc2ccccc2C1)C(=O)Nc1ccccc1F (configuration not stated)	Tau fibril ThT inconclusive, Tau fibril FP inconclusive
CN1C(=O)/C(=C/C=C2\SCCN2C)N(C)C1=S	Tau fibril ThT 28.2µM
CCOC(=O)c1sc(N/N=C/c2cccc(C)c2)nc1C	Tau fibril ThT inconclusive, Tau fibril FP inconclusive, Tau fluor cs 8.91µM[quencher]
Cc1ccc(NS(=O)(=O)c2cc([N+](=O)[O-])ccc2NNC(=S)Nc2cc(C)ccc2C)c(C)c1	Tau fibril ThT inconclusive, Tau fluor cs 13µM[quencher]
COc1ccc(NC(=O)CSc2nc3c(c(-c4cccs4)c2C#N)CN(C)CC3)cc1OC	Tau fibril ThT 25.1µM, Tau fibril FP inconclusive, Tau fluor cs 25.1µM[quencher]
Cc1cccc(C2(c3cccc(C)c3)CC2C(=O)Nc2ccc([N+](=O)[O-])cc2O)c1 (configuration not stated)	Tau fibril ThT inconclusive, Tau fibril FP inconclusive, Tau fluor cs 10µM[quencher]
COc1ccc2[nH]cc(CCNC(=O)Nc3cccc(F)c3)c2c1	Tau fibril ThT inconclusive, Tau fibril FP inconclusive, Tau fluor cs 25µM[quencher]
COC(=O)C1(CC(C)C)C=C2C(=C(C(C)C)C(=O)C2C)CN1 (configuration not stated)	none
CCOC(=O)c1sc(NC(=O)CSc2n[nH]c(-c3ccncc3)n2)c(C#N)c1C	none
NC(=O)CC(NC(=O)c1ccccc1)c1ccc(NCC2CC2)c([N+](=O)[O-])c1 (configuration not stated)	Tau fibril ThT inconclusive
O=C(Nc1nc2cc3c(cc2s1)OCO3)C1CC1	none (no result: Tau fibril ThT)
Cc1ccc2nc3sc(C(=O)Nc4ccc(N5CCOCC5)cc4)c(N)c3cc2c1	Tau fibril ThT 2µM, Tau fluor cs inconclusive
COc1ccc(NC(=S)NNc2ccc([N+](=O)[O-])cc2S(=O)(=O)Nc2ccc(C)cc2C)cc1	Tau fibril ThT 32µM, Tau fluor cs 14µM[quencher]
CCOc1ccc(/C=C2\SC(=S)N(NS(=O)(=O)c3ccc(C)cc3)C2=O)cc1OC	Tau fibril ThT inconclusive

Screening results from PubChem.
